Rows were chosen to be rich in hits. Some 4.2% of all compounds tested hit in one or more screens of this group.
tim10-1 inh: growth inhibitors of tim10-1 mutant yeast, primary screen, luminescence, uHTS; S. cerevisiae tim10-1 ts strain growth, BacTiter-Glo, 24 h; inhibition, % at 20 µM; 330,000 compounds, 2.2% hits; AID 463190, 2010;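 active means inhibition of at least 40%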;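 further: mutant grown at 25 °C; 0% = DMSO wells with yeast and 100% = wells holding no yeast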
NALP1 yeast inh: NALP1 inflammasome inhibitors in reconstituted yeast, colorimetric, S. cerevisiae, triplicate retest; S. cerevisiae NALP1/ASC/caspase-1 growth, X-gal OD620, 72 h; inhibition, % at 10 µM; 280,000 compounds, 0.61% hits; AID 2071, 2009; in the data active means inhibition mostly above about 24%, no sharp cut-off; inactive means mostly below about 32%
V-ATPase pH: regulators of yeast V-ATPase proton pumping, primary screen, pHLuorin cytosolic pH fluorescence; S. cerevisiae; AID 504577, 2011; 350,000 compounds, 0.37% hits; response, % at 10 µM; in the data active means response mostly above about 7.3%, no sharp cut-off; inactive means mostly below about 5.4%; further: actives read high
tim23-1 inh: growth inhibitors of tim23-1 mutant yeast, primary screen, luminescence, uHTS | S. cerevisiae tim23-1 growth, BacTiter-Glo luminescence, 24 h | inhibition, % at 20 µM | 330,000 compounds, 1.3% hits;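 active means growth inhibition of the mutant yeast at or above 50%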;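 further: temperature-sensitive mutant grown at 25 °C; plate controls were DMSO-treated mutant yeast for no effect and medium wells lacking yeast for full effect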
NLRP3 yeast inh: NALP3 inflammasome inhibitors in reconstituted yeast, primary screen, luminescence, uHTS | inhibition, % at 10 µM | 330,000 compounds, 0.39% hits | Yeast reconstituted NLRP3/ASC/caspase-1, beta-gal luminescence, 24 h | AID 2825, 2010;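 active means inhibition of 50% or more; inactive means inhibition below 50%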;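 further: plate controls were induced DMSO wells for no effect and uninduced yeast grown without galactose for full effect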
TIM10 inh: growth inhibitors of isogenic TIM10 control yeast, primary screen, counter-screen for tim10-1 yeast inhibitor project, luminescence, uHTS; S. cerevisiae TIM10 strain growth, BacTiter-Glo luminescence, 24 h; inhibition, % at 10 µM; 330,000 compounds, 1.4% hits;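 active means inhibition of 40% or more at the single tested concentration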;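 further: wild-type TIM10 isogenic control strain grown at permissive 25 °C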
tim10-1 confirm: growth inhibitors of tim10-1 mutant yeast, confirmation, single concentration, luminescence, S. cerevisiae | 7,400 compounds, 56% hits | AID 463213, 2010 | inhibition, % at 20 µM | shares compounds with tim10-1 inh | S. cerevisiae tim10-1 ts strain growth, BacTiter-Glo, 24 h;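 active means inhibition of yeast growth at or above a set limit in either of two repeat tests at 20 µM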;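 further: tim10-1 mutant grown at permissive 25 °C to find synthetic lethal compounds; 0% = DMSO yeast wells and 100% = medium wells without yeast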
TIM10 conf: growth inhibitors of wild-type TIM10 yeast, confirmation, counter-screen for tim10-1 synthetic lethality project, single concentration, luminescence, S. cerevisiae. shares compounds with TIM10 inh. S. cerevisiae tim10 strain growth, BacTiter-Glo luminescence, 24 h. inhibition, % at 10 µM. 4,600 compounds, 63% hits;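 active means inhibition of yeast growth at or above a set limit in either of two replicates at 10 µM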;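 further: this counterscreen used the strain with wild-type TIM10; 0% = yeast with DMSO and 100% = medium wells lacking yeast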
tim23-1 confirm: tim23-1 mutant yeast growth inhibitors, confirmation, luminescence, single concentration; shares compounds with tim23-1 inh; S. cerevisiae tim23-1 growth, BacTiter-Glo luminescence, 24 h; inhibition, % at 20 µM; 4,400 compounds, 83% hits; AID 463218, 2010;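 active means inhibition above about 39% in either of two replicate wells at 20 µM, limit read from the data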;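 further: temperature-sensitive tim23-1 mutant grown at 25 °C; 0% = DMSO wells with yeast and 100% = medium wells without yeast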
Active calls of the source: *; / = no result given.

SMILES | tim10-1 inh | NALP1 yeast inh | V-ATPase pH | tim23-1 inh | NLRP3 yeast inh | TIM10 inh | tim10-1 confirm | TIM10 conf | tim23-1 confirm
CCOC(=O)C1=C(C)N=C2SC(C(=O)OC)=CC(=O)N2C1c1ccc(F)cc1 (centres undefined) | 75* | 24 | 1 | 86* | 34 | 77* | 81* | 84* | 78*
COc1cc(N=Nc2ccc3ccccc3c2)ccc1O | 41* | -1 | -1 | 63* | 34 | 4 | 13 | / | 2
CCn1c2ccccc2c2cc(/C(C)=N/O)ccc21 | 61* | -30 | -2 | 75* | 14 | 42* | 56* | 45* | 84*
COc1cccc(C(=O)c2c[nH]c(C(=O)NCc3cccnc3)c2)c1 | 5 | 13 | -1 | 1 | -4 | 5 | / | / | /
CN(C)CCN(C)Cc1c2ccccc2c(CN(C)CCN(C)C)c2ccccc12 | 47* | 19 | 1 | 58* | 4 | 32 | 36* | / | 56*
Cc1ccc(-c2ccc(CN3C(CC(C)C)C(=O)N(Cc4cn(CCC5OCCCO5)nn4)CCS3(=O)=O)cc2)cc1 (centres undefined) | / | / | 0 | / | / | / | / | / | /
CCOC(=O)C(C)C(C)=O (centres undefined) | -4 | / | 4 | 6 | 0 | -3 | / | / | /
Cc1ccc(S(=O)(=O)CC#CCOC(=O)c2ccc([N+](=O)[O-])cc2)cc1 | 60* | -15 | / | 76* | -16 | 30 | 47* | / | 81*
O=C1CCC(=O)N1CC(=O)N(c1ccccc1)c1ccccc1 | -4 | 7 | 0 | -3 | 18 | -7 | / | / | /
CSc1nc2ccc(NC(=O)c3ccc(F)c(F)c3)cc2s1 | -8 | 5 | 0 | -20 | 26 | 2 | / | / | /
O=C(Nc1ccccc1-c1ccccc1NC(=O)c1ccco1)c1ccco1 | 13 | 2 | 4 | 16 | -7 | 24 | / | / | /
Cc1ccc(S(=O)(=O)c2c(N)n(NC(=O)C3CC3)c3nc4ccccc4nc23)cc1 | 9 | 10 | 3 | 13 | -4 | 8 | / | / | /
CN(C)C(=O)c1ccc2c(c1[N+](=O)[O-])C(=O)c1ccccc1C2=O | 71* | 30 | 2 | 61* | 36 | 69* | 61* | 63* | 58*
COc1ccc(Cl)cc1C(=O)OCC(=O)NC1CCCC(C)C1C (centres undefined) | 15 | / | 4 | 33 | 11 | 16 | / | / | /
O=c1[nH]c2ccc(S(=O)(=O)N3CCCCC3)cc2o1 | 3 | 6 | -7 | 1 | 2 | 10 | / | / | /
Cc1cccc(NC(=S)NC2CCCCC2)n1 | 41* | -5 | 3 | 52* | 18 | 50* | 28 | 44* | 50*
Cn1cc(/C=N/n2cnc3sc4c(c3c2=O)CCCC4)c2ccccc21 | 28 | 13 | 2 | 22 | 20 | -3 | / | / | /
COC(=O)c1cc(=O)n(-c2ccccc2)c(=Nc2ccccc2)s1 | 51* | 52 | 5 | 73* | 3 | 18 | 43* | / | 52*
COc1ccc(S(=O)(=O)N2CCC(C(=O)c3ccc4c(c3)OCCO4)CC2)cc1 | 55* | -4 | -1 | 59* | 42 | 60* | 55* | 55* | 55*
C(=N\Nc1nc(-c2ccccc2)cs1)/c1cccnc1 | -27 | 37 | 4 | 27 | 30 | -22 | / | / | /
O=C(N[C@@H]1C/C=C\C[C@@H](CC(=O)N(CCO)Cc2ccccc2)C(=O)NCCOC1=O)OCC1c2ccccc2-c2ccccc21 | 21 | / | 2 | 7 | 4 | -3 | / | / | /
O=C(CSCc1cccc(Br)c1)N=Nc1c(O)[nH]c2ccccc12 | 45* | 13 | 3 | 53* | 11 | 34 | 20 | / | 59*
Nc1cc(N)nc(SCC(=O)Nc2cc(S(=O)(=O)N3CCOCC3)ccc2Cl)n1 | -9 | 15 | -1 | -7 | 14 | 1 | / | / | /
Cc1ccc(S(=O)(=O)CC(=O)c2cc3cccc(C)c3oc2=O)cc1 | 42* | 3 | 3 | 53* | 5 | 1 | -23 | / | 32
O=C(O)c1ccc(Nc2nc(-c3ccc([N+](=O)[O-])cc3)nc3ccccc23)cc1 | -8 | 23 | -4 | -7 | 22 | -9 | / | / | /
SMILES | tim10-1 inh | NALP1 yeast inh | V-ATPase pH | tim23-1 inh | NLRP3 yeast inh | TIM10 inh | tim10-1 confirm | TIM10 conf | tim23-1 confirm
CC1CCc2nc(NC(=O)CN3CCN(c4ccc(F)cc4)CC3)sc2C1 (centres undefined) | 51* | 10 | 5 | 55* | 22 | 28 | 28 | / | 37
CC(=O)/C(=C/c1ccccc1)C(=O)Nc1ccccc1C | 61* | -1 | -1 | 68* | 36 | 72* | 52* | 63* | 54*
O=C1C(c2c(O)[nH]c3ccccc23)=Nc2ccccc21 | 33 | 12 | 5 | 23 | 11 | 4 | / | / | /
COc1ccc2c(c1)-c1nc(NC(=O)c3ccco3)sc1CC2 | 58* | 38 | 0 | 57* | 16 | 25 | 53* | / | 61*
CC(C)N(CCC(=O)c1ccc2ccccc2c1)Cc1ccccc1 | 92* | / | 5 | 58* | -19 | 28 | 92* | / | 86*
CCc1nnc(NC(=O)C2COc3ccccc3O2)s1 (centres undefined) | 22 | 24 | -1 | 28 | 10 | 9 | / | / | /
CCc1ccc(OC)c(S(=O)(=O)NCc2cccs2)c1 | 8 | / | 2 | 21 | 0 | 5 | / | / | /
Cc1c(C2(O)CCCCC2)[nH]c2cc(C(F)(F)F)ccc12 | 42* | / | 1 | 56* | 31 | 25 | 22 | / | 64*
Cc1cccc2sc(NNC(=O)c3ccc(S(=O)(=O)N4CCc5ccccc5C4)cc3)nc12 | -3 | 20 | 3 | 19 | 10 | -31 | / | / | /
C/C(=N\NC(=S)NCc1ccccc1)c1ccco1 | 17 | -3 | -1 | -18 | -15 | 23 | / | / | /
Cc1ccc(-c2ccnc3c(Br)c(C)nn23)cc1 | 41* | 2 | -2 | 58* | 11 | 15 | 30 | / | 39*
O=C(Oc1ccc(Br)cc1C(=S)N1CCOCC1)c1ccc([N+](=O)[O-])cc1[N+](=O)[O-] | 71* | 12 | 4 | 67* | 3 | 68* | 77* | 78* | 84*
C=CCSc1n[nH]c(-c2ccc(OCCCC)cc2)n1 | 41* | 10 | -1 | 72* | 35 | 56* | 17 | 48* | 67*
c1ccc(CSc2nnc(NC3CCCCC3)s2)cc1 | / | / | 0 | / | / | / | / | / | /
